Results filed as inconclusive are left out. The source made the active and inactive calls. Unless noted, the call rests on the fitted dose curve; in most records, active means well fitted curve in the direction sought with a large enough effect in the repeat runs; inconclusive means weak or mixed curves; inactive means no such curve, though single readings can be large; an effect the other way counts as inactive or inconclusive.
Experiments:
[1] = target: Aryl hydrocarbon receptor (Homo sapiens) (UniProt P35869); assay: qHTS assay to identify small molecule that activate the aryl hydrocarbon receptor (AhR) signaling pathway (AID 743085); further: nearly all actives have a fitted effect of over 15% in size; further: potency means the concentration at half of the fitted maximal effect;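 on activation: HG2L7.5c1 human HepG2 liver cells with stably integrated DRE-driven firefly reporter; series mostly up to about 70 µM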
Method in brief: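 24 h compound exposure, 37C, HepG2-derived HG2L7.5c1 cells with DRE-responsive luciferase. Readouts: fluorescence viability, then luminescence at room temperature after 30 min.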

[2] = target: Peroxisome proliferator-activated receptor gamma (Homo sapiens) (UniProt P37231); assay: qHTS assay to identify small molecule agonists of the peroxisome proliferator-activated receptor gamma (PPARg) signaling pathway (AID 743094; active means well fitted activation curve with a large enough effect in the signal ratio in the repeat runs, not every such curve was filed as active; the % refers to the signal ratio)
Method in brief: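 GeneBLAzer PPARg UAS-bla HEK293H cells carrying a stably integrated beta-lactamase reporter were pre-incubated 5 h at 37C, then exposed to compounds in DMSO for 17 h at 37C; LiveBLAzer B/G FRET substrate was added for 1 h at room temperature and fluorescence read.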

[3] = target: Peroxisome proliferator-activated receptor gamma (Homo sapiens) (UniProt P37231); assay: qHTS assay to identify small molecule antagonists of the peroxisome proliferator-activated receptor gamma (PPARg) signaling pathway (AID 743191; calls by dose curve; further: nearly all actives have a fitted effect of over 30% in size; further: potency means the concentration at half of the fitted maximal effect)
Method in brief: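 GeneBLAzer PPARg UAS-bla HEK293H cells carrying a UAS-driven beta-lactamase reporter were plated at 3000 cells/well, preincubated 5 h at 37C, then given compound for 17 h at 37C; LiveBLAzer B/G FRET substrate was read after 1 h at room temperature.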

[4] = qHTS assay to identify small molecule antagonists of the peroxisome proliferator-activated receptor gamma (PPARg) signaling pathway - cell viability counter screen (AID 743194); further: nearly all actives have a fitted effect of over 55% in size
Method in brief: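 PPARg-UAS-bla HEK293H cells were plated, rested 5 h at 37 C, then treated with compounds plus rosiglitazone (50 nM final) for 17 h at 37 C; viability was then read by CellTiter-Glo luminescence after 30 min at room temperature.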

[5] = qHTS assay for small molecule agonists of the antioxidant response element (ARE) signaling pathway - cell viability counter screen (AID 743203; calls by dose curve; further: nearly all actives have a fitted effect of over 55% in size; further: potency means the concentration at half of the fitted maximal effect)
Method in brief: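 CellSensor ARE-bla HepG2 cells, 2,000 per well, rested 5 hrs at 37C/5% CO2, then exposed to compound in DMSO for 16 hrs; viability read as CellTiter-Glo luminescence after 30 min at room temperature, in the reporter wells.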

[6] = qHTS assay to identify small molecule agonists of the peroxisome proliferator-activated receptor delta (PPARd) signaling pathway - cell viability counter screen (AID 743211); further: nearly all actives have a fitted effect of over 55% in size; further: potency means the concentration at half of the fitted maximal effect
Method in brief: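 Luminescent ATP viability assay (CellTiter-Glo, 30 min RT) in UAS-bla HEK293H cells carrying the PPAR delta reporter construct, 3000 cells/well, after a 17 h compound treatment at 37 C.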

[7] = qHTS assay to identify small molecule antagonists of the peroxisome proliferator-activated receptor delta (PPARd) signaling pathway - cell viability counter screen (AID 743213); further: nearly all actives have a fitted effect of over 50% in size; further: potency means the concentration at half of the fitted maximal effect
Method in brief: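 PPARd-bla HEK293H cells were treated with compounds plus agonist L165041 (300 nM final) for 17 h at 37 C. Viability was then read in the same wells by CellTiter-Glo luminescence after 30 min at room temperature.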

[8] = target: Peroxisome proliferator-activated receptor delta (Homo sapiens) (UniProt Q03181); assay: qHTS assay to identify small molecule antagonists of the peroxisome proliferator-activated receptor delta (PPARd) signaling pathway (AID 743215; active means well fitted inhibition curve with a large enough effect in the signal ratio in the repeat runs, not every such curve was filed as active; the % refers to the signal ratio;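 further: cells stimulated with agonist L165041 at 300 nM final during compound exposure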; further: potency means the concentration at half of the fitted maximal effect)
Method in brief: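 PPARd UAS-bla HEK293H cells were pre-incubated 5 h at 37 C, then given test compounds in DMSO plus agonist L165041 (300 nM final). After 17 h at 37 C, beta-lactamase FRET substrate was added; fluorescence read after 2 h at room temperature.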

[9] = qHTS assay to identify small molecule agonists of the farnesoid-X-receptor (FXR) signaling pathway - cell viability counter screen (AID 743218); further: nearly all actives have a fitted effect of over 45% in size; further: potency means the concentration at half of the fitted maximal effect
Method in brief: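 FXR-UAS-bla HEK 293T cells, plated 5 h at 37 C, were exposed to compounds for 16 h at 37 C. CellTiter-Glo was then added to the same wells as the bla readout; luminescence read after 30 min at room temperature.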

[10] = target: Vitamin D3 receptor (Homo sapiens) (UniProt P11473); assay: qHTS assay to identify small molecule agonists of the vitamin D receptor (VDR) signaling pathway (AID 743222; calls by dose curve)
Method in brief: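 VDR-bla cells were plated 4 h at 37C/5% CO2, then exposed to compounds in DMSO for 16 h. After LiveBLAzer B/G FRET substrate addition and 2 h at room temperature, beta-lactamase reporter fluorescence was read.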

[11] = target: Vitamin D3 receptor (Homo sapiens) (UniProt P11473); assay: qHTS assay to identify small molecule antagonists of the vitamin D receptor (VDR) signaling pathway (AID 743223; active means well fitted inhibition curve with a large enough effect in the signal ratio in the repeat runs, not every such curve was filed as active; the % refers to the signal ratio)
Method in brief: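 Agonist 1alpha,25-dihydroxyvitamin D3 (3 nM in well) was added with each compound to VDR-bla cells preincubated 4 h. Cells stood 16 h at 37C, then FRET substrate 2 h at room temperature; fluorescence intensity recorded.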

[12] = qHTS assay to identify aromatase inhibitors - cell viability counter screen (AID 743084);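 further: cells stimulated with testosterone during compound exposure; nearly all actives have a fitted effect of over 55% in size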; further: potency means the concentration at half of the fitted maximal effect
[13] = qHTS assay to identify small molecule that activate the aryl hydrocarbon receptor (AhR) signaling pathway - cell viability counter screen (AID 743086); further: nearly all actives have a fitted effect of over 45% in size; further: potency means the concentration at half of the fitted maximal effect
Method in brief: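 HepG2-AhR-luc (HG2L7.5c1) cells, 4000/well, were preincubated 5 h at 37C, exposed to compound in qHTS format for 24 hr at 37C, then given CellTiter-Fluor for 30 min; viability was read as fluorescence in the reporter wells.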

[14] = qHTS assay for small molecule activators of the heat shock response signaling pathway - cell viability counter screen (AID 743209); further: nearly all actives have a fitted effect of over 50% in size
Method in brief: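 CellSensor HSE-bla HeLa cells, plated overnight at 37 C/5% CO2, were exposed to compounds in DMSO for 5 h at 37 C. Viability was then read in the same wells by CellTiter-Glo luminescence after 30 min at room temperature.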

[15] = qHTS assay for small molecule activators of the heat shock response signaling pathway (AID 743210; active means well fitted activation curve with a large enough effect in the signal ratio in the repeat runs, with a control signal flat, not every such curve was filed as active; the % refers to the signal ratio; further: series mostly up to about 63 µM)
Method in brief: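 HSE-bla HeLa cells (beta-lactamase reporter under heat shock response elements) were exposed to compounds for 5 h at 37 C, then loaded with LiveBLAzer B/G FRET substrate for 2.5 h at room temperature before fluorescence reading.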

[16] = target: Peroxisome proliferator-activated receptor delta (Homo sapiens) (UniProt Q03181); assay: qHTS assay to identify small molecule agonists of the peroxisome proliferator-activated receptor delta (PPARd) signaling pathway (AID 743212; calls by dose curve)
Method in brief: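 GeneBLAzer PPARd UAS-bla HEK293H cells (beta-lactamase reporter under UAS control), plated and rested 5 h at 37 C, then exposed to compounds in DMSO at 37 C; LiveBLAzer B/G FRET substrate added, 2 h room temperature, fluorescence read.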

[17] = target: Bile acid receptor (Homo sapiens) (UniProt Q96RI1); assay: qHTS assay to identify small molecule antagonists of the farnesoid-X-receptor (FXR) signaling pathway (AID 743217; active means well fitted inhibition curve with a large enough effect in the signal ratio in the repeat runs, not every such curve was filed as active; the % refers to the signal ratio; further: potency means the concentration at half of the fitted maximal effect)
Method in brief: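 FXR-UAS-bla HEK 293T cells pre-incubated 5 h at 37 °C, then exposed to compounds with chenodeoxycholic acid (50 uM final) for 16 h at 37 °C. Beta-lactamase reporter read by LiveBLAzer B/G FRET substrate fluorescence after 2 h at room temperature.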

[18] = target: Bile acid receptor (Homo sapiens) (UniProt Q96RI1); assay: qHTS assay to identify small molecule agonists of the farnesoid-X-receptor (FXR) signaling pathway (AID 743220; active means well fitted activation curve with a large enough effect in the signal ratio in the repeat runs, not every such curve was filed as active; the % refers to the signal ratio; further: potency means the concentration at half of the fitted maximal effect)
Method in brief: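 Beta-lactamase reporter under UAS control in GeneBLAzer FXR HEK 293T cells (5000/well) measured with LiveBLAzer FRET substrate after 2 h at room temperature. Compound exposure lasted 16 h at 37C.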

[19] = qHTS assay to identify small molecule antagonists of the farnesoid-X-receptor (FXR) signaling pathway - cell viability counter screen (AID 743221; active means well fitted cell-killing curve with a large enough effect in the repeat runs, not every such curve was filed as active; further: nearly all actives have a fitted effect of over 50% in size; further: potency means the concentration at half of the fitted maximal effect)
Method in brief: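 In GeneBLAzer FXR-UAS-bla HEK 293T cells stimulated with 50 uM chenodeoxycholic acid (final), compounds acted for 16 h at 37 C. Viability was assessed afterwards by CellTiter-Glo luminescence.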

[20] = qHTS assay for small molecule agonists of the antioxidant response element (ARE) signaling pathway (AID 743202; active means well fitted activation curve with a large enough effect in the signal ratio in the repeat runs, not every such curve was filed as active; the % refers to the signal ratio; further: potency means the concentration at half of the fitted maximal effect)
Method in brief: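 Read-out: LiveBLAzer B/G FRET substrate fluorescence after 2 h at room temperature, following 16 h compound treatment at 37 C of HepG2 cells carrying an ARE-driven beta-lactamase reporter.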

Measured: Potency

Aryl hydrocarbon receptor (Homo sapiens), sequence (P35869 whole entry, looked up): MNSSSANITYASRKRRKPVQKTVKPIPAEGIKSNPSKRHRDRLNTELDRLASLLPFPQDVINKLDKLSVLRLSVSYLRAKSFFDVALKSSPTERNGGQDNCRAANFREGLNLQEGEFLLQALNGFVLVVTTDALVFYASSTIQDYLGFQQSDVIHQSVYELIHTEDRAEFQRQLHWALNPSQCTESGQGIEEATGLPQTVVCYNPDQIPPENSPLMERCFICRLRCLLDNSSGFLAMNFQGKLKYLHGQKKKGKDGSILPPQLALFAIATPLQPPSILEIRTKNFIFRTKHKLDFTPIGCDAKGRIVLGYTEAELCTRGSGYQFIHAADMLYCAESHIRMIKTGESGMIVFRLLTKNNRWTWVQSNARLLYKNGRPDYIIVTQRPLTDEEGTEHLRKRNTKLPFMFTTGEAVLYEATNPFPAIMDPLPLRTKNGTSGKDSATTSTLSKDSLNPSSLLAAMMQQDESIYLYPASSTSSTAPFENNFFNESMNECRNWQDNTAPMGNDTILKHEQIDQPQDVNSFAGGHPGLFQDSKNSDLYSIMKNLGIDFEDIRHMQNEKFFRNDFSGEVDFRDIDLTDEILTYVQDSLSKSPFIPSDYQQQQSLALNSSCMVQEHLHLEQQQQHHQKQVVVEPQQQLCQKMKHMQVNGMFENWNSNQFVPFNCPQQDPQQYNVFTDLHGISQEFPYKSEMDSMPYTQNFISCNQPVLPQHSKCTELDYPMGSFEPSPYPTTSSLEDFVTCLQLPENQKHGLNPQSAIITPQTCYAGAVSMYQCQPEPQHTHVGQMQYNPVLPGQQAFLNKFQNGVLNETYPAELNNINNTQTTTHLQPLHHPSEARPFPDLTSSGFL
Bile acid receptor (Homo sapiens), sequence (Q96RI1 whole entry, looked up): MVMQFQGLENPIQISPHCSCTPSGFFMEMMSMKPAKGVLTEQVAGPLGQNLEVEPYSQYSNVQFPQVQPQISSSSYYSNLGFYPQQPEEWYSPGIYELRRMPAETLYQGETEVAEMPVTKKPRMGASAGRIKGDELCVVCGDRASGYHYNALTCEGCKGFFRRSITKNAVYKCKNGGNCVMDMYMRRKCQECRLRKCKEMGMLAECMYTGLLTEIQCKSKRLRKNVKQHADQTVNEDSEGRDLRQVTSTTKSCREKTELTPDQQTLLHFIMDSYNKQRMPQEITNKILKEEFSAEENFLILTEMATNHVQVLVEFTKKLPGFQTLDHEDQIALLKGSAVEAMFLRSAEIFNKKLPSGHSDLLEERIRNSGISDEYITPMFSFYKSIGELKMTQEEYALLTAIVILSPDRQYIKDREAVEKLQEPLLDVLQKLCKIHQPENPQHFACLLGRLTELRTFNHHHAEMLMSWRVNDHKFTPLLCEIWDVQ
Vitamin D3 receptor (Homo sapiens), sequence (P11473 whole entry, looked up): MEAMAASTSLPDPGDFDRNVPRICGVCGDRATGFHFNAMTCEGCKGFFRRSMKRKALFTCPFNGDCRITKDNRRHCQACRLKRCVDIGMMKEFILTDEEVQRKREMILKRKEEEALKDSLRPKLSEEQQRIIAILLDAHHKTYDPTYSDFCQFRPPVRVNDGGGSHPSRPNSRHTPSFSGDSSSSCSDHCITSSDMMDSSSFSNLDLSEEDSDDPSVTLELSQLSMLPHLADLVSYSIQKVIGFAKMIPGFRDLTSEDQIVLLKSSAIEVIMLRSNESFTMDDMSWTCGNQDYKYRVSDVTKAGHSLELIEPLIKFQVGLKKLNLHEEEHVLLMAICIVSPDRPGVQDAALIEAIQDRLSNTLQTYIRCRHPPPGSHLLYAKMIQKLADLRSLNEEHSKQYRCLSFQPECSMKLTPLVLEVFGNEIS
Peroxisome proliferator-activated receptor delta (Homo sapiens), sequence (Q03181 whole entry, looked up): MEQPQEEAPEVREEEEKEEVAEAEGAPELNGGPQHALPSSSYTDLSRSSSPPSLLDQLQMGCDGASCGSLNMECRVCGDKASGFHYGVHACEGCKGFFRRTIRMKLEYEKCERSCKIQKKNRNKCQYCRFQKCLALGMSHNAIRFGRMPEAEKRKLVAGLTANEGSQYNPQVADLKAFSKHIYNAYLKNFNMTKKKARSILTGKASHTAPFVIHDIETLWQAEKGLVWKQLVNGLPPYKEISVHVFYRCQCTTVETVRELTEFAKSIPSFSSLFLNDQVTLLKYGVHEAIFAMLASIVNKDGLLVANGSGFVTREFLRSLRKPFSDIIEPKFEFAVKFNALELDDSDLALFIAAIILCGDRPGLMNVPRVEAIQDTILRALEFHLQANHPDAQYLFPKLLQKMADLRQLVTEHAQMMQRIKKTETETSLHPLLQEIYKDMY
Peroxisome proliferator-activated receptor gamma (Homo sapiens), sequence (P37231 whole entry, looked up): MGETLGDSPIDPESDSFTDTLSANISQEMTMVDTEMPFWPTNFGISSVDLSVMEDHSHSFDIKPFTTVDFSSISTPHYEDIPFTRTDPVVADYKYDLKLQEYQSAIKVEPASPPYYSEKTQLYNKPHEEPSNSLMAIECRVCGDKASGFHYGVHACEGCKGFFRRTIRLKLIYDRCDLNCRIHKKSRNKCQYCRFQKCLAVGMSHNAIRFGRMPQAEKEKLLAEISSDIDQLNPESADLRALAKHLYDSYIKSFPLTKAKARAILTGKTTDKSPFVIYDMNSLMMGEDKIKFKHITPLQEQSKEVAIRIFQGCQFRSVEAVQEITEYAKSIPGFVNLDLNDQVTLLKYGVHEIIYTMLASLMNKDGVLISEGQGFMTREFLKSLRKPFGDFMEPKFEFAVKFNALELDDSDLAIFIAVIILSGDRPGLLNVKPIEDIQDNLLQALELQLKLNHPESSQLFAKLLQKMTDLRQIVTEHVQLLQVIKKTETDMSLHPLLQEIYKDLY

CCCCCCCCCCCCCCOS(=O)(=O)O
active: [5] 61.1 µM | [6] 43.6 µM | [7] 43.6 µM | [9] 54.9 µM
inactive: [1] | [2] | [3] | [4] | [8] | [10] | [11]

CC(C)Nc1ccc(NC(C)C)c2c1C(=O)c1ccccc1C2=O
not listed: [1] | [3] | [5] | [9] | [19] | [20]
inactive: all other assays above

Clc1ccc2c(c1)CCc1cccnc1C2=C1CCNCC1
active: [6] 26.6 µM | [7] 15 µM | [8] 29.8 µM | [17] 29.8 µM | [19] 29.8 µM
inactive: [1] | [3] | [4] | [15] | [16] | [18] | [10]

O=C(CS)Nc1ccccc1
not listed: [1] | [3] | [4] | [13] | [15]
inactive: all other assays above

CCCCC1=NC2(CCCC2)C(=O)N1Cc1ccc(-c2ccccc2-c2nn[nH]n2)cc1
not listed: [2] | [11] | [12] | [13] | [20]
inactive: all other assays above

CN1CCC(N(Cc2cccs2)c2ccccc2)CC1
inactive: [12] | [2] | [4] | [5] | [16]

O=C1[C@H]2CCCC[C@H]2C(=O)N1CCCCN1CCN(c2nsc3ccccc23)CC1
active: [12] 29.8 µM | [20] 23.7 µM
not listed: [1] | [2] | [3] | [10] | [11] | [13]
inactive: all other assays above

CCN(CC)CCNc1ccc(CNC=O)c2sc3ccc(OC)cc3c(=O)c12
inactive: [14] | [15] | [16] | [10]
active: [12] 48.6 µM | [13] 5.45 µM | [3] 12.3 µM | [5] 48.6 µM | [6] 30.9 µM | [8] 15.5 µM | [9] 4.9 µM | [18] 6.92 µM

C#C[C@]1(O)CC[C@H]2[C@@H]3CCc4cc(OC5CCCC5)ccc4[C@H]3CC[C@@]21C
active: [9] 26.6 µM
inactive: [12] | [13] | [2] | [4] | [14] | [15] | [10]

Cc1ccc(N=Nc2c(O)c(C(=O)O)cc3ccccc23)c(S(=O)(=O)O)c1
active: [12] 6.65 µM
not listed: [1] | [10] | [11] | [13] | [17] | [18] | [20]
inactive: all other assays above

C[N+]1(C)CCC(OC(=O)C(O)(c2ccccc2)C2CCCC2)C1 (centres undefined)
not listed: [1] | [3] | [8] | [10] | [17] | [18] | [20]
inactive: all other assays above

CN1C[C@H]2c3ccccc3Oc3ccc(Cl)cc3[C@@H]2C1
active: [1] 13.3 µM
not listed: [4] | [6] | [7] | [8] | [12] | [13] | [15] | [20]
inactive: all other assays above

Cc1cc(N)c2cc(NC(=O)Nc3ccc4nc(C)cc(N)c4c3)ccc2n1
active: [19] 18.8 µM
inactive: [12] | [13] | [14] | [9] | [18] | [10]

O=[N+]([O-])c1ccc(NCCO)c(OCCO)c1
not listed: [6] | [8] | [12] | [13]
inactive: all other assays above

Nc1ccccc1S(=O)(=O)c1ccccc1
inactive: [13] | [4] | [5] | [14] | [15] | [7] | [17] | [9] | [18] | [19] | [10]

CCC(C)c1cc(C(C)(C)C)c(O)c(C(C)(C)C)c1 (centres undefined)
inactive: [13] | [4] | [5] | [7] | [8] | [19] | [10]

CC1=CCCC(C)(C)C12CCC(C)O2 (centres undefined)
inactive: [13] | [4] | [5] | [14] | [15] | [6] | [7] | [17] | [18]

COc1cc2c(cc1OC)C(C(C(=O)N(CCc1ccc(OC)c(OC)c1OC)CCc1ccc(OC)c(OC)c1OC)c1ccccc1)=NCC2 (centres undefined)
active: [13] 8.41 µM
inactive: [4] | [20] | [5] | [14] | [15] | [6] | [16] | [7] | [19]

From PubChem BioAssay (Tox21)
